# Results reported in article PMC5540273 (PLoS ONE, 2017).
# System: PAK4
# Details: concentration: 1 μM, replicates: in singlicate; n = 1
# 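Also: KINOMEscan kinase panel screen.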
row,SMILES,%Inh [%]
1,Fc1cc(Cl)ccc1Nc1ccnc2cc(-c3ccc(CN4CCCCC4)o3)ccc12 [GW560116],0
2,O=S(=O)(c1ccc(-c2ccnc3[nH]ccc23)cc1)N1CCCC1 [GSK846226],0
3,CC(C)(C)c1ccc(C(=O)Nc2cn3cc(-c4cccnc4)ccc3n2)cc1,24
4,O=C(Nc1n[nH]c2nc(-c3nccs3)c(Br)cc12)C1CCCC1 [SB-742609],0
5,COc1ccc(Nc2nccc(NCCNC(=O)Nc3ccccc3F)n2)cc1 [GSK1379901],0
6,O=C1NC(=O)C(N2CCc3ccccc32)=C1c1ccccc1Cl [SB-373598],0
7,O=C(Nc1ccccc1)Nc1cccc(Oc2ccc3nccn3n2)c1,0
8,COc1cc(Nc2nccc(N3CCC(NC(=O)Nc4cc(C)ccc4C)C3)n2)cc(OC)c1OC (centres unmarked) [GSK1379762],0
9,COc1ccccc1CNC(=O)c1cc(C(=O)c2ccccc2C)c[nH]1 [GSK364507],0
10,COc1cc2ncnc(Nc3ccc4nc(-c5ccccc5)[nH]c4c3)c2cc1OC.Cl [GW282450],0
11,Cc1cccc(-c2nc(Nc3ccc4[nH]ncc4c3)c3ccccc3n2)n1 [GW857175],6
12,O=c1cc(N2CCOCC2)nc2n(Cc3cccc(Cl)c3Cl)ccn12 [GSK2286295],0
13,CN(C)CCN(C)C(=O)c1cc(-c2ccncc2)c(-c2ccc(Cl)c(O)c2)o1.Cl.Cl [SB-710397],0
14,COc1ccc2nc(-c3cccc(C)n3)nc(Nc3ccncc3)c2c1 [GSK204919],0
15,Cl.Oc1ccc(-c2nc(-c3ccccc3)[nH]c2-c2ccncc2)cc1 [SB-428218],0
16,Cn1ccc2ncnc(Oc3ccc(NC(=O)Nc4ccccc4)cc3)c21,10
17,COC(=O)c1c(-c2ccccc2)c2cc(C(=O)O)ccc2c(=O)n1Cc1ccccc1,0
18,CS(=O)(=O)c1ccc(-c2nc3n(c2-c2ccncc2)CCC3)cc1 [SKF-105942],0
19,NC(=O)c1nnc2ccccc2c1N,0
20,Cc1cc(NCC(c2ccccc2)c2ccccc2)nc(NCc2ccc(C(F)(F)F)cc2)n1 [GW497681],0
21,O=C(Nc1ccc2c(c1)OCO2)NC1CCN(c2ccnc(Nc3ccc(F)cc3)n2)C1 (centres unmarked) [GSK1379724],0
22,Cl.NC(=O)c1cccc(Nc2nccc(Nc3ccc(Oc4cccc(Cl)c4)c(Cl)c3)n2)c1 [GW659008],0
23,COC(=O)c1c(-c2ccccc2)c2cc(OC)ccc2c(=O)n1Cc1ccccc1,9
